The panel holds about 83,000 compounds, 20% with a hit somewhere; the sample as a whole holds those more often.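 Interpretation: 100, growth as untreated; towards 0, rising growth inhibition; 0, no net growth; 0 to -100, cell death. Compounds scoring below 10 were considered active.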 Activity calls are given as the source filed them.

This passage reports growth results from PubChem BioAssay (NCI).

This experiment relates to KM12 colon. Nature of the experiment: NCI-60 one-dose screen, 48 h (100 = growth as untreated, 0 = no growth, -100 = all killed). The following applies: 10 µM unless noted.
With `CCN(CC)c1ccc(C(=O)c2ccccc2)cc1`, the growth was 101% (inactive). Under `NC1=NN=C(N)C1=Cc1cc2ccccc2n2nnnc12` stands 105% (inactive); under `Fc1ccc(-c2cn3c(nc4ccccc43)c(-c3ccccc3)n2)cc1`, 92.1% (inactive); under `CCNc1nc2ccc(Nc3ccnc4cc(Cl)ccc34)cc2[nH]1`, 67% (inactive). The figure for `O=S(=O)(NCCNc1nccc(-c2c(-c3cccc(O)c3)nc3occn23)n1)c1cccc(F)c1` is 88.2% (inactive); for `COC(=O)/C=C1\S/C(=N\NC(=O)c2cc3ccc2/C=C\c2ccc(cc2)/C=C\3)N(c2ccccc2)C1=O` it is 8.49% (active); for `CCOC(=O)c1cc(C(=O)c2ccc(OC)c(OC)c2)n2c1ccc1ccccc12` it is 98.4% (inactive).

As to `CCOC(=O)c1cc(C#N)n2ccc3ccccc3c12`, the growth was 100% (inactive). Under `O=C1/C=C/[C@@H](O)[C@@H]2C[C@@H](O)C[C@H]2/C=C/CCC[C@H](CCc2ccc3ncccc3c2)O1` stands -40.3% (active). Under `N#CC1=C(N)Oc2c(ccc3ccccc23)C1c1ccccc1Cl` (centres undefined) stands 12.8% (inactive); under `O=C(O)c1ccc(NCc2cn(-c3ccc(C(F)(F)F)cc3)nc2-c2ccc(C(=O)O)cc2)cc1`, 104% (inactive). The figure for `COc1cccc(C(=O)NNc2nc(Cl)nc(N3CCN(C(c4ccccc4)c4ccccc4)CC3)n2)c1` is 90.2% (inactive); for `N#C/C(=C\c1ccc(Cl)cc1)n1nnc2cc(F)c(F)cc21` it is 16.2% (inactive). As for `COc1ccc(C(=O)C2C(C#N)C(C#N)C3c4ccccc4C=CN23)cc1` (centres undefined), the growth was 98.3% (inactive).
